# According to PubChem BioAssay (NCI):
# About 83,000 compounds went through this panel and 20% of them were active in at least one assay; those are over-represented in the sample as a whole.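 Cells were grown in 96-well plates and exposed to the test compound at a single concentration for 48 hours; results are reported as percent growth, with values below 10 considered active.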 Calls of active or inactive are those of the source.
# Test system: HL-60(TB) leukemia
# Assay: NCI-60 one-dose screen, 48 h (100 = growth as untreated, 0 = no growth, -100 = all killed)
# Conditions: 10 µM unless noted
row,Structure (SMILES),growth
1,O=C(O)CC1CCCCC1c1ccccc1 (stereo not given),99.9% (inactive)
2,COc1cccc(-c2nn(-c3ccccc3)cc2-c2ccnc(NCCCO)c2)c1,-7.94% (active)
3,O=C(Nc1ccc(-n2ccc3c(NC(=O)c4ccccc4)ncnc32)cc1)Nc1ccc(Cl)c(C(F)(F)F)c1,15.3% (inactive)
4,Nc1n[nH]c2cc(F)c([C@@H]3Nc4ccc5[nH]ncc5c4[C@H]4C5CCC(C5)[C@@H]34)cc12 (stereo not given in full),-22.4% (active)
5,COc1ccc(Br)c(/C=C2\SC(=Nc3ccc(O)cc3)NC2=O)c1,76.6% (inactive)
6,O=C(Nc1ccc(Cl)cc1Cl)Nc1ccc(-c2cccnc2)cc1N1CCC(CO)CC1,6.31% (active)
7,S=c1[nH]ccn1-c1c(Cl)cccc1Cl,93.5% (inactive)
8,Nc1ncc(-c2ccc3ncnc(N4CCc5cc(F)c(Cl)cc54)c3c2)cc1C=O,2.72% (active)
9,CCCCC/C=C/CCC(=O)N[C@H]1[C@H](Oc2c3cc4cc2Oc2ccc(cc2Cl)[C@@H](O[C@@H]2O[C@H](CO)[C@@H](O)[C@H](O)[C@H]2NC(C)=O)[C@@H]2NC(=O)[C@H](NC(=O)[C@@H]4NC(=O)[C@H]4NC(=O)[C@@H](Cc5ccc(c(Cl)c5)O3)NC(=O)[C@@H](N)c3ccc(O)c(c3)Oc3cc(O)cc4c3)c3ccc(O)c(c3)-c3c(O[C@H]4O[C@H](CO)[C@@H](O)[C@H](O)[C@@H]4O)cc(O)cc3[C@H](C(=O)O)NC2=O)O[C@H](CO)[C@H](O)[C@@H]1O,105% (inactive)
10,C=C1C(=O)O[C@H]2[C@H]1CC/C(C(=O)NCCCCCCCCNC(=O)/C1=C/CC[C@@]3(C)O[C@H]3[C@H]3OC(=O)C(=C)[C@@H]3CC1)=C\CC[C@@]1(C)O[C@@H]21,6.59% (active)
11,COc1ccc(-c2noc(C(=O)O)c2-c2cc(OC)c(OC)c(OC)c2)cc1,-38.5% (active)
12,CCOC(=O)C1=C(C(=O)c2ccc(Br)cc2)C(c2ccc(Br)cc2)NC(=S)N1 (stereo not given),117% (inactive)
13,CC(C)=C1CCC(C)C/C1=N\N=C(N)N (stereo not given),104% (inactive)
14,COC(=O)c1cncc(C(=O)Nc2ccc(-n3cnc4ccccc43)cc2)c1,93.7% (inactive)
15,O=c1c2cccc3c(Nc4ccc(Br)cn4)ccc(c32)c2nc3ccccc3n12,128% (inactive)
16,CCN(CC)c1ccc(/C=N/NC(=O)c2ccc(S(C)(=O)=O)cc2)c(O)c1,-18.5% (active)
17,CCOC(=O)c1c(-c2cc(OC)c(OC)c(OC)c2)csc1N,96.3% (inactive)
18,COCCCC/C(=N\OCCN)c1ccc(C(F)(F)F)cc1,122% (inactive)
19,COc1cc(CCNc2nc3cc(N)cc(N)c3nc2-c2ccccc2)cc(OC)c1,-66.1% (active)
20,COc1ccc2nc(-c3ccc(Cl)cc3)cc(C(=O)N3N=C(c4ccc(N)cc4)CC3c3ccccc3)c2c1 (stereo not given),-1.6% (active)

row,Structure (SMILES),growth
1,Clc1ccc(N2CCN(CCCN3CCN(c4cccc(Cl)c4)CC3)CC2)cc1,17% (inactive)
2,Cc1cc(C)nc(SC2=C(Nc3cccc(Cl)c3)C(=O)N(Cc3ccccc3)C2=O)n1,18.1% [30 µM] (inactive)
3,Nc1ccc2c(S(=O)(=O)O)ccc(S(=O)(=O)O)c2c1,76.2% (inactive)
4,COc1ccc2c(c1)c(-c1cc(-c3cn(C)c4ccc(OC)cc34)on1)cn2C,101% (inactive)
5,O=CC(OC(=O)c1ccccc1)C(OC(=O)c1ccccc1)C(COC(c1ccccc1)(c1ccccc1)c1ccccc1)OC(=O)c1ccccc1 (stereo not given),-12.3% (active)
6,O=c1cc(N2CCOCC2)oc2c(-c3ccc4c(c3)OCCO4)csc12,4.41% (active)
7,O=[N+]([O-])c1ccc(N/N=C\c2cc(Cl)ccc2O)nc1,-2.47% (active)
8,CC/C=C\C[C@H](O)C/C=C1/C(=O)C=C[C@@H]1C/C=C\CCCC(=O)O,75.2% (inactive)
9,O=C1C=CC(=O)N1c1ccccc1,44.5% (inactive)
10,O=Cc1ccc(O)c(O)c1,88% (inactive)
11,Cn1ccnc1C(=O)/C=C/c1ccc(C(=O)Nc2ccc(Cl)cc2)cc1,-16.9% (active)
12,Nc1nc(Nc2ccccc2)n[nH]1,97.7% (inactive)
13,CN(C)S(=O)(=O)c1ccc(S(=O)(=O)Nc2cccc(Cl)c2N2CCCCC2)cc1,76.7% (inactive)
14,C=CCCC(=O)N1C=CC(=O)[C@H](O)[C@@H]1/C=C/c1ccccc1,32.2% [100 µM] (inactive)
15,C=CC[n+]1c(/C=C/C=C2\N(C)c3ccccc3C2(C)C)sc2ccc(OC)cc21,-21% (active)
16,COc1ccc2c(c1)[nH]c(=O)c1c3cc(OC)ccc3cn21,-8.1% (active)
17,CCCn1c(=O)c2c(nc(-c3cccc(OCCCCl)c3)n2C)n(CCC)c1=O,107% (inactive)
18,O=C(Cc1ccc(Nc2ccnc(C(F)(F)F)c2)cc1)N/N=C/c1ccccc1O,69.1% (inactive)
19,CC/C=C\C[C@H](O)C/C=C1/C(=O)C=C[C@@]1(C)C/C=C\CCCC(=O)OC,98.9% (inactive)
20,COc1cc([C@@H]2c3cc4c(cc3C(O[C@@H]3O[C@@H]5CO[C@@H](c6cccs6)OC5[C@H](O)[C@H]3O)C3COC(=O)[C@@H]32)OCO4)cc(OC)c1O (stereo not given in full),-21.7% (active)
